Results from PubChem BioAssay AID1159580 (chemical genetic matrix, 2015).
The whole screen tested about 5,500 compounds, of which about 2,000 (36%) were called active. Inconclusive results (about 18%) are left out. Rule as the data show it: active = normalized growth mostly below about 0.91 (no sharp cut-off); inconclusive = no clear call, values can overlap the other calls; inactive = mostly above about 0.92. This is one part of the list.

Assay: chemical genetic growth profiling, strain panel (AID 1159580);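 also: tested at 20 µM; growth read once vehicle control cultures reached saturation at 30 °C; 1 = growth at the plate median or of vehicle wells; lower values mean less growth of the strain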
Conditions: growth OD

Measured: normalized growth

CO[C@@]1(NC(=O)Cc2cccs2)C(=O)N2C(C(=O)O)=C(COC(N)=O)CS[C@@H]21
inactive: S. cerevisiae deletion strains, locus YJR066W, strain TOR1, active compounds read low 0.995 | S. cerevisiae deletion strains, locus YKL009W, strain mrt4, active compounds read low 1.01 | S. cerevisiae deletion strains, locus YKL068W, active compounds read low 0.992 | S. cerevisiae deletion strains, locus YKL085W, strain MDH1 (second series), active compounds read low 0.992 | S. cerevisiae deletion strains, locus YKL085W, strain MDH1, active compounds read low 0.992 | S. cerevisiae deletion strains, locus YKL160W, strain elf1, active compounds read low 0.927 | S. cerevisiae deletion strains, locus YKL190W, strain CNB1, active compounds read low 1.01 | S. cerevisiae deletion strains, locus YKR001C, strain vps1, active compounds read low 0.995 | S. cerevisiae deletion strains, locus YKR026C, strain gcn3, active compounds read low 0.977 | S. cerevisiae deletion strains, locus YKR091W, strain srl3, active compounds read low 0.971 | S. cerevisiae deletion strains, locus YLL001W, strain dnm1, active compounds read low 0.966 | S. cerevisiae deletion strains, locus YLL026W, active compounds read low 0.986 | S. cerevisiae deletion strains, locus YLL041C, strain sdh2, active compounds read low 0.971 | S. cerevisiae deletion strains, locus YLR027C, strain aat2, active compounds read low 0.985 | S. cerevisiae deletion strains, locus YLR039C, strain RIC1, active compounds read low 0.998 | S. cerevisiae deletion strains, locus YLR058C, strain SHM2, active compounds read low 1.01 | S. cerevisiae deletion strains, locus YLR102C, strain apc9, active compounds read low 0.989 | S. cerevisiae deletion strains, locus YLR113W, strain HOG1, active compounds read low 1.06 | S. cerevisiae deletion strains, locus YLR221C, strain rsa3, active compounds read low 1 | S. cerevisiae deletion strains, locus YLR258W, strain gsy2, active compounds read low 0.976 | S. cerevisiae deletion strains, locus YLR262C, strain YPT6 (second series), active compounds read low 0.98 | S. cerevisiae deletion strains, locus YLR262C, strain YPT6, active compounds read low 1.01 | S. cerevisiae deletion strains, locus YLR268W, strain sec22, active compounds read low 0.993 | S. cerevisiae deletion strains, locus YLR320W, strain mms22, active compounds read low 0.977 | S. cerevisiae deletion strains, locus YLR330W, strain CHS5, active compounds read low 1 | S. cerevisiae deletion strains, locus YLR342W, strain FKS1 (second series), active compounds read low 0.985 | S. cerevisiae deletion strains, locus YLR342W, strain FKS1, active compounds read low 0.953 | S. cerevisiae deletion strains, locus YLR357W, strain rsc2, active compounds read low 0.915 | S. cerevisiae deletion strains, locus YLR370C, strain arc18, active compounds read low 0.961 | S. cerevisiae deletion strains, locus YLR371W, strain rom2, active compounds read low 0.992 | S. cerevisiae deletion strains, locus YLR384C, strain iki3, active compounds read low 0.968 | S. cerevisiae deletion strains, locus YLR418C, strain cdc73, active compounds read low 0.988 | S. cerevisiae deletion strains, locus YML016C, strain PPZ1, active compounds read low 1 | S. cerevisiae deletion strains, locus YML032C, strain rad52, active compounds read low 0.994 | S. cerevisiae deletion strains, locus YML120C, strain ndi1, active compounds read low 0.986 | S. cerevisiae deletion strains, locus YML124C, strain tub3, active compounds read low 0.993 | S. cerevisiae deletion strains, locus YMR058W, strain fet3, active compounds read low 0.984 | S. cerevisiae deletion strains, locus YMR078C, strain ctf18, active compounds read low 0.993 | S. cerevisiae deletion strains, locus YMR125W, strain sto1, active compounds read low 0.963 | S. cerevisiae deletion strains, locus YMR129W, active compounds read low 0.971 | S. cerevisiae deletion strains, locus YMR205C, strain PFK2, active compounds read low 0.988 | S. cerevisiae deletion strains, locus YMR223W, strain ubp8, active compounds read low 0.998 | S. cerevisiae deletion strains, locus YMR231W, strain pep5, active compounds read low 0.98 | S. cerevisiae deletion strains, locus YMR307W, strain GAS1, active compounds read low 0.975 | S. cerevisiae deletion strains, locus YNL067W, strain RPL9B, active compounds read low 1 | S. cerevisiae deletion strains, locus YNL071W, strain lat1, active compounds read low 0.973 | S. cerevisiae deletion strains, locus YNL153C, strain GIM3, active compounds read low 1.02 | S. cerevisiae deletion strains, locus YNL183C, strain NPR1, active compounds read low 1 | S. cerevisiae deletion strains, locus YNL209W, strain ssb2, active compounds read low 0.972 | S. cerevisiae deletion strains, locus YNL233W, strain BNI4, active compounds read low 1 | S. cerevisiae deletion strains, locus YNL248C, strain rpa49, active compounds read low 0.916 | S. cerevisiae deletion strains, locus YNL250W, strain rad50, active compounds read low 1.01 | S. cerevisiae deletion strains, locus YNL271C, strain bni1, active compounds read low 0.985 | S. cerevisiae deletion strains, locus YNL298W, strain CLA4, active compounds read low 0.975 | S. cerevisiae deletion strains, locus YNL307C, strain MCK1, active compounds read low 1 | S. cerevisiae deletion strains, locus YNL322C, strain KRE1 (second series), active compounds read low 0.972 | S. cerevisiae deletion strains, locus YNL322C, strain KRE1, active compounds read low 1.01 | S. cerevisiae deletion strains, locus YNR049C, strain mso1, active compounds read low 0.953 | S. cerevisiae deletion strains, locus YNR052C, strain pop2, active compounds read low 1 | S. cerevisiae deletion strains, locus YOL006C, strain TOP1, active compounds read low 1.08 | S. cerevisiae deletion strains, locus YOL012C, strain htz1 1.61 | S. cerevisiae deletion strains, locus YOL147C, strain pex11, active compounds read low 0.992 | S. cerevisiae deletion strains, locus YOR001W, strain rrp6, active compounds read low 1 | S. cerevisiae deletion strains, locus YOR061W, strain CKA2, active compounds read low 1.01 | S. cerevisiae deletion strains, locus YOR069W, strain VPS5, active compounds read low 1 | S. cerevisiae deletion strains, locus YOR070C, strain gyp1, active compounds read low 0.979 | S. cerevisiae deletion strains, locus YOR080W, strain dia2, active compounds read low 0.986 | S. cerevisiae deletion strains, locus YOR083W, strain WHI5, active compounds read low 0.894 | S. cerevisiae deletion strains, locus YOR106W, strain vam3, active compounds read low 0.951 | S. cerevisiae deletion strains, locus YOR136W, strain idh2, active compounds read low 1 | S. cerevisiae deletion strains, locus YOR144C, strain elg1, active compounds read low 0.998 | S. cerevisiae deletion strains, locus YOR184W, strain ser1, active compounds read low 1.02 | S. cerevisiae deletion strains, locus YOR231W, strain MKK1, active compounds read low 1.09 | S. cerevisiae deletion strains, locus YOR265W, strain rbl2, active compounds read low 0.999 | S. cerevisiae deletion strains, locus YOR270C, strain vph1, active compounds read low 0.936 | S. cerevisiae deletion strains, locus YOR290C, strain snf2, active compounds read low 0.945 | S. cerevisiae deletion strains, locus YOR316C, strain cot1, active compounds read low 0.995 | S. cerevisiae deletion strains, locus YPL051W, strain arl3, active compounds read low 0.977 | S. cerevisiae deletion strains, locus YPL078C, strain atp4, active compounds read low 0.937 | S. cerevisiae deletion strains, locus YPL106C, strain sse1, active compounds read low 0.96 | S. cerevisiae deletion strains, locus YPL240C, strain hsp82, active compounds read low 0.984 | S. cerevisiae deletion strains, locus YPL256C, strain CLN2, active compounds read low 1.08 | S. cerevisiae deletion strains, locus YPR119W, strain clb2, active compounds read low 0.992 | S. cerevisiae deletion strains, locus YPR141C, strain kar3, active compounds read low 0.994 | S. cerevisiae deletion strains, locus YPR163C, strain tif3, active compounds read low 1 | S. cerevisiae deletion strains, locus YPR167C, strain met16, active compounds read low 0.998 | S. cerevisiae deletion strains, strain wtn01, active compounds read low 0.99 | S. cerevisiae strains, strain wild type, active compounds read low 1.01
